# Measurements taken from PubChem BioAssay (NCI).
# The panel holds about 83,000 compounds, 20% with a hit somewhere; the sample as a whole holds those more often.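 The test compound was applied at a single concentration to cells in 96-well plates for 48 hours, and percent growth was recorded.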 Unmarked numbers belong to inactive results. The source made the active and inactive calls. The calls were made as follows: active = growth percent below 10; inactive = the rest.
# Legend:
# Experiment in all cases: NCI-60 one-dose screen, 48 h (100 = growth as untreated, 0 = no growth, -100 = all killed)
# SK-MEL-2 melanoma = details: 10 µM unless noted
# EKVX NSCLC = details: 10 µM unless noted
# SN12C renal = details: 10 µM unless noted
# UO-31 renal = details: 10 µM unless noted
# TK-10 renal = details: 10 µM unless noted
# ACHN renal = details: 10 µM unless noted
# A498 renal = details: 10 µM
# HL-60(TB) leukemia = details: 10 µM unless noted
# CCRF-CEM leukemia = details: 10 µM unless noted
# MOLT-4 leukemia = details: 10 µM unless noted
# SR leukemia = details: 10 µM unless noted
# OVCAR-8 ovarian = details: 10 µM unless noted
# OVCAR-5 ovarian = details: 10 µM unless noted
# OVCAR-4 ovarian = details: 10 µM unless noted
# SK-OV-3 ovarian = details: 10 µM unless noted
# IGROV1 ovarian = details: 10 µM unless noted
# OVCAR-3 ovarian = details: 10 µM unless noted
# HS 578T breast = details: 10 µM unless noted
# RPMI-8226 leukemia = details: 10 µM unless noted
SMILES,growth (SK-MEL-2 melanoma),growth (EKVX NSCLC),growth (SN12C renal),growth (UO-31 renal),growth (TK-10 renal),growth (ACHN renal),growth (A498 renal),growth (HL-60(TB) leukemia),growth (CCRF-CEM leukemia),growth (MOLT-4 leukemia),growth (SR leukemia),growth (OVCAR-8 ovarian),growth (OVCAR-5 ovarian),growth (OVCAR-4 ovarian),growth (SK-OV-3 ovarian),growth (IGROV1 ovarian),growth (OVCAR-3 ovarian),growth (HS 578T breast),growth (RPMI-8226 leukemia)
Cc1cc(NC(=O)NCc2ccc(N3C(N)=NC(N)=NC3(C)C)cc2)ccc1S(=O)(=O)F,34.4%,53.5%,33.6%,80.1%,45.7%,89.2%,77.7%,24.7%,55.4%,42%,4.98% (active),-4.46% (active),10.8%,39.2%,64.9%,-51.3% (active),67.6%,68.6%,–
COC(=O)CCc1c[nH]c2ccc(N(CCCl)CCCl)cc12,121%,96.6%,36.6%,19.5%,90%,12.6%,84.3%,17.5%,–,23.1%,12.7%,56.1%,80.3%,79.7%,66.4%,65.6%,80.3%,–,86.3%
COc1cc2c(cc1OCCCCCn1c(-c3ccco3)nc3ccccc31)N=C[C@@H]1CCCN1C2=O,-43.9% (active),22.7%,15.8%,-23.9% (active),-1.37% (active),10.2%,-39.6% (active),-27.4% (active),29.8%,6.41% (active),0.702% (active),18.6%,7.02% (active),11.2%,42.3%,-59.8% (active),12.9%,14.7%,28%
COC(=O)[C@@H](C)C[C@H](Cc1ccccc1)NC(=O)c1nc([C@@H](C[C@H](C(C)C)N(C)C(=O)[C@@H](NC(=O)[C@H]2CCCCN2C)C(C)C)OC(C)=O)sc1C(C)C,20%,31.2%,10.8%,18.3%,45%,18.4%,-9.92% (active),-45.5% (active),7.31% (active),–,3.18% (active),2.95% (active),27.1%,41.6%,26.8%,19.8%,-22.9% (active),4.24% (active),20.5%
CCCC[C@H](NC(=O)[C@H]1CCCN1C)C(=O)N(C)[C@H](C[C@@H](OC(C)=O)c1nc(C(=O)N[C@@H](Cc2ccccc2)C[C@H](C)C(=O)OCC)cs1)C(C)C,52%,41.3%,23.6%,40.2%,16.4%,17.5%,-11.7% (active),-28.7% (active),11.1%,14.5%,6.28% (active),20%,32.7%,66.5%,17.2%,29.7%,8.32% (active),12.6%,16.6%
COC(=O)[C@@H](C)C[C@H](Cc1ccccc1)NC(=O)c1csc([C@@H](C[C@H](C(C)C)N(C)C(=O)[C@H](C)NC(=O)[C@H]2CCCN2C)OC(C)=O)n1,43.8%,69.8%,64.8%,71.8%,82.7%,68.6%,53.4%,-21.2% (active),18.7%,–,14.1%,58.3%,110%,88.9%,73.2%,58.1%,17.9%,17.6%,9.55% (active)
CN1CCC(c2c[nH]c3ccccc23)C1 (stereo not given),87.5%,98.1%,124%,69.1%,154%,96.2%,113%,104%,98.7%,105%,96.6%,96.4%,77%,107%,99.4%,–,103%,113%,79.7%
CC1=C(CNO)C2=C(C)C3(CC3)[C@@](C)(O)C(=O)C2=C1,-44.4% (active),9.85% (active),18.7%,-57.7% (active),-0.334% (active),-48.3% (active),-70.9% (active),8.14% (active),73.9%,51%,–,34.5%,1.01% (active),-8.4% (active),4% (active),-8.2% (active),-16.5% (active),40.2%,99.4%
